Test results published in PubChem BioAssay (Tox21).
Results filed as inconclusive are left out. Calls of active or inactive are those of the source. Unless noted, calls come from the whole dose curve; as a rule, active = well fitted curve in the direction sought with a large enough effect in the repeat runs; inconclusive = weak or mixed curves; inactive = no such curve, though single readings can be large; an effect the other way counts as inactive or inconclusive.

Experiments:
[1] = molecular target: Acetylcholinesterase (Homo sapiens) (UniProt P22303); experiment: Acetylcholinesterase (AChE) small molecule antagonists: enzyme-based qHTS assay (AID 1347397; calls by dose curve; note: nearly all actives have a fitted effect of over 55% in size; note: potency is the fitted concentration of half-maximal effect); details: Potency: AChE enzyme activity inhibition
Procedure, shortened: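 First, recombinant human AChE (50 mU/mL as dispensed) received test compound or DMSO. Second, plates stood 30 min at room temperature. Third, DTNB and acetylthiocholine were added, followed by 10 min at room temperature and colorimetric detection.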

[2] = molecular target: Acetylcholinesterase (Homo sapiens) (UniProt P22303); experiment: Acetylcholinesterase (AChE) small molecule antagonists: fluorescence cell-based qHTS assay (AID 1347398; calls by dose curve; note: nearly all actives have a fitted effect of over 50% in size; note: potency is the fitted concentration of half-maximal effect); details: Potency: AChE activity
Procedure, shortened: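 Homogeneous quantitative HTS format. SH-SY5Y cells seeded at 2,000 per well settle overnight at 37 C. Compound pretreatment runs 30 min (37 C, 5% CO2); substrate/probe mix then reacts 40 min at RT before reading 490/520 nm.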

[3] = molecular target: Acetylcholinesterase (Homo sapiens) (UniProt P22303); experiment: Acetylcholinesterase (AChE) small molecule antagonists: enzyme-based qHTS assay with human liver microsomes (AID 1347399; calls by dose curve; note: nearly all actives have a fitted effect of over 60% in size; note: potency is the fitted concentration of half-maximal effect); details: Potency: qHTS inhibition
Procedure, shortened: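 Recombinant human AChE (50 mU/mL in the enzyme mix) and human liver microsomes (0.25 mg/mL final) were preincubated with compound and NADPH (0.25 mg/mL final) for 30 min at 37 C. Acetylthiocholine/DTNB was then added; thiocholine was read colorimetrically after 10 min at room temperature.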

[4] = molecular target: Cytochrome P450 2C19 (Homo sapiens) (UniProt P33261); experiment: Cytochrome P450 Family 2 Subfamily C Member 19 (CYP2C19) small molecule antagonists: luciferase reporter qHTS assay (AID 1671197); note: nearly all actives have a fitted effect of over 65% in size; note: potency is the fitted concentration of half-maximal effect; for activity change, negative = inhibition: series mostly up to about 120 µM
Procedure, shortened: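 Luminescent readout of CYP2C19 activity: luciferin product detected 20 min after adding detection reagent. Before that, compound and enzyme-substrate mix preincubated 10 min at room temperature; NADPH-regenerating system started a 1 h, 37C reaction. Ketoconazole as positive control.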

[5] = molecular target: Cytochrome P450 2C9 (Homo sapiens) (UniProt P11712); experiment: Cytochrome P450 Family 2 Subfamily C Member 9 (CYP2C9) small molecule antagonists: luciferase reporter qHTS assay (AID 1671198); note: nearly all actives have a fitted effect of over 50% in size; note: potency is the fitted concentration of half-maximal effect; for activity change, negative = inhibition: series mostly up to about 120 µM
Procedure, shortened: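 Enzyme-substrate mix preincubated with compound 10 min at room temperature; reaction started with NADPH regeneration solution, 1 h 37C. Luminescent luciferin product read after 20 min detection reagent.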

[6] = molecular target: Voltage-gated inwardly rectifying potassium channel KCNH2 (Homo sapiens) (UniProt Q12809); experiment: Human Ether-a-go-go-Related Gene (hERG) channel small molecule antagonists: fluorescence cell-based qHTS assay (AID 1671200); note: nearly all actives have a fitted effect of over 50% in size; note: potency is the fitted concentration of half-maximal effect;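 for activity change, negative = inhibition: hERG-expressing U2OS cells given a thallium stimulus after FluxOR II dye loading; series mostly up to about 77 µM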
Procedure, shortened: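 hERG-U2OS cells plated overnight at 37 C, loaded with FluxOR II dye 1 h at RT in dark; after 10 min, thallium stimulus added. Fluorescence (480/540 nm) read kinetically for 2 min at 1 s intervals.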

[7] = molecular target: Cytochrome P450 3A4 (Homo sapiens) (UniProt P08684); experiment: Cytochrome P450 Family 3 Subfamily A Member 4 (CYP3A4) small molecule antagonists: luciferase reporter qHTS assay (AID 1671201); note: nearly all actives have a fitted effect of over 50% in size; note: potency is the fitted concentration of half-maximal effect; for activity change, negative = inhibition: series mostly up to about 120 µM
Procedure, shortened: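 P450-Glo CYP3A4 luminescent assay: compounds preincubated 10 min at room temperature with enzyme and proluciferin substrate, NADPH regeneration added, 1 h room-temperature reaction, stopped with luciferin detection reagent; luminescence read after 20 min. Ketoconazole positive control.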

[8] = molecular target: Cytochrome P450 1A2 (Homo sapiens) (UniProt P05177); experiment: Cytochrome P450 Family 1 Subfamily A Member 2 (CYP1A2) small molecule antagonists: luciferase reporter qHTS assay (AID 1671199); note: nearly all actives have a fitted effect of over 50% in size; note: potency is the fitted concentration of half-maximal effect; for activity change, negative = inhibition: series mostly up to about 120 µM
Procedure, shortened: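 Room-temperature CYP1A2 reaction with proluciferin substrate: compounds added from DMSO, 10 min preincubation, NADPH regeneration for 1 h. Luciferin detection reagent then added; luminescence recorded as RLU.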

[9] = molecular target: Cytochrome P450 2D6 (Homo sapiens) (UniProt P10635); experiment: Cytochrome P450 Family 2 Subfamily D Member 6 (CYP2D6) small molecule antagonists: luciferase reporter qHTS assay (AID 1671196)
Procedure, shortened: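 Room-temperature luminescent CYP2D6 activity assay: compound preincubated 10 min with enzyme–substrate mix, NADPH-initiated reaction 1 h, detection reagent 20 min before reading.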
% is set by controls: 0 for no effect and ±100 for the full control effect.

Chain of Acetylcholinesterase (Homo sapiens) (P22303 whole entry, looked up): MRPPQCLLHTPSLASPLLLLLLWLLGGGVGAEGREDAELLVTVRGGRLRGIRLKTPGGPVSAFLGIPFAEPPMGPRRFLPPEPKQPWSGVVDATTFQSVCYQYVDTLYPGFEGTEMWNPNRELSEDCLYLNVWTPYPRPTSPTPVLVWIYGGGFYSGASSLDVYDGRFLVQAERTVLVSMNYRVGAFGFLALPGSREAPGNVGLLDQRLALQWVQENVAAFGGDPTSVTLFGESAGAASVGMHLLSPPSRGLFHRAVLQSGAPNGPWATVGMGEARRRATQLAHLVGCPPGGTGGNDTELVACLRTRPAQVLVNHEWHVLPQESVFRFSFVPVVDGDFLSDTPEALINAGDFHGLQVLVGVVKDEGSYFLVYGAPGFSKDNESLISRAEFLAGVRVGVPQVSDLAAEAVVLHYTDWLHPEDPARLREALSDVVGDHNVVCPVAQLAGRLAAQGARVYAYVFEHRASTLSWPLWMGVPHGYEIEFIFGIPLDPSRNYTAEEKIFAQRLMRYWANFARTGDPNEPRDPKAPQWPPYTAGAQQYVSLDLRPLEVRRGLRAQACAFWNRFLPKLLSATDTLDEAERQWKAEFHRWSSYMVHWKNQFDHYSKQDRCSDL
Chain of Cytochrome P450 1A2 (Homo sapiens) (P05177 whole entry, looked up): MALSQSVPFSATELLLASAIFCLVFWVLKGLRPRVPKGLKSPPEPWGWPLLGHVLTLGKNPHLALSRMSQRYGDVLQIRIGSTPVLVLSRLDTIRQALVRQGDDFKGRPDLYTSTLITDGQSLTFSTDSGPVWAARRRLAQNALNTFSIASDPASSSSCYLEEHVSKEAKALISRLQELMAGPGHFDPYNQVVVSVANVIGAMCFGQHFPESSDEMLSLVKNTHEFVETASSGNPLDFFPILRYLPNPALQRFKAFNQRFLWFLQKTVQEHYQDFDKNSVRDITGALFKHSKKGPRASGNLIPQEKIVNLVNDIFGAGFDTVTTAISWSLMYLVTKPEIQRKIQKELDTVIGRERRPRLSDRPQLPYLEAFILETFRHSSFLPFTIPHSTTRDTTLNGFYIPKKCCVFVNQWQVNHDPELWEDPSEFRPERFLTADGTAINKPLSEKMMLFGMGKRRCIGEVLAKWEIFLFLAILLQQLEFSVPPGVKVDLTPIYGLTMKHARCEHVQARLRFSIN
Chain of Cytochrome P450 2C19 (Homo sapiens) (P33261 whole entry, looked up): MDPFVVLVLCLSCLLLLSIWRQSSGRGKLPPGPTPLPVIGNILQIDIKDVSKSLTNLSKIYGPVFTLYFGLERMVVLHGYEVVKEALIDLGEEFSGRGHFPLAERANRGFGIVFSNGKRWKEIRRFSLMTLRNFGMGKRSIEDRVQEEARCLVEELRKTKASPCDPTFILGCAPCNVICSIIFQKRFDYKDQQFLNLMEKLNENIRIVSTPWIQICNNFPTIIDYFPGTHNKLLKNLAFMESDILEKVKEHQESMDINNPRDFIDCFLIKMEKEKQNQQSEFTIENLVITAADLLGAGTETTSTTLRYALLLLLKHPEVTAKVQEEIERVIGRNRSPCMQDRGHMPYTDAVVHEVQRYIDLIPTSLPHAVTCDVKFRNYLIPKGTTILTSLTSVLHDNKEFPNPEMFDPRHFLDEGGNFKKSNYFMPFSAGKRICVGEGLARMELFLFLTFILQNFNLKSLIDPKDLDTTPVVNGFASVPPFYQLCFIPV
Chain of Cytochrome P450 2C9 (Homo sapiens) (P11712 whole entry, looked up): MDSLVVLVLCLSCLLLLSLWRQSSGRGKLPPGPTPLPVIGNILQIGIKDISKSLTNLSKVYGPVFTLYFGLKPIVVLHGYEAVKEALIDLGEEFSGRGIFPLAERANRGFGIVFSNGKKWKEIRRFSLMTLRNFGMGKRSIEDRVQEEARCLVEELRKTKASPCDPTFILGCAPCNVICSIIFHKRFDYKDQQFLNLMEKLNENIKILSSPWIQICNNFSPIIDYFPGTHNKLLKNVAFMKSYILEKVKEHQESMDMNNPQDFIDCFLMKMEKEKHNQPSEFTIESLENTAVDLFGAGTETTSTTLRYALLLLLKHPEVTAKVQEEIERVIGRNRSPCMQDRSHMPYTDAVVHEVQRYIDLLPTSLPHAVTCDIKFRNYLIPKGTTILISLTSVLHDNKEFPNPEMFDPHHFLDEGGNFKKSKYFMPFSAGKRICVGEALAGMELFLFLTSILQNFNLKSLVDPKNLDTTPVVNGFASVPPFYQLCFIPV
Chain of Cytochrome P450 3A4 (Homo sapiens) (P08684 whole entry, looked up): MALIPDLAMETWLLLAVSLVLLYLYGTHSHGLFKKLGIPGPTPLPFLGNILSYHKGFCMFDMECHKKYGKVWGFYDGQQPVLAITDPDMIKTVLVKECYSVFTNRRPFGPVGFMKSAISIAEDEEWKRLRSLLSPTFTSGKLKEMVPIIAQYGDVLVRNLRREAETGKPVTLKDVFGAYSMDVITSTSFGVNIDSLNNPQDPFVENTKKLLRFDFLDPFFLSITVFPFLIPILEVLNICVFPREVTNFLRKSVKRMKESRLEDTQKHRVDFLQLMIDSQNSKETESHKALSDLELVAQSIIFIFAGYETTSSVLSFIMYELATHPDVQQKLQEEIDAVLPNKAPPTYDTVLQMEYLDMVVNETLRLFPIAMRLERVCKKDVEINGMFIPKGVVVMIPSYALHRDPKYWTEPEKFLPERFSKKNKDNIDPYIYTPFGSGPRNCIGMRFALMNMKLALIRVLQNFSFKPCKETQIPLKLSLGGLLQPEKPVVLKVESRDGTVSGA
Chain of Voltage-gated inwardly rectifying potassium channel KCNH2 (Homo sapiens) (Q12809 whole entry, looked up): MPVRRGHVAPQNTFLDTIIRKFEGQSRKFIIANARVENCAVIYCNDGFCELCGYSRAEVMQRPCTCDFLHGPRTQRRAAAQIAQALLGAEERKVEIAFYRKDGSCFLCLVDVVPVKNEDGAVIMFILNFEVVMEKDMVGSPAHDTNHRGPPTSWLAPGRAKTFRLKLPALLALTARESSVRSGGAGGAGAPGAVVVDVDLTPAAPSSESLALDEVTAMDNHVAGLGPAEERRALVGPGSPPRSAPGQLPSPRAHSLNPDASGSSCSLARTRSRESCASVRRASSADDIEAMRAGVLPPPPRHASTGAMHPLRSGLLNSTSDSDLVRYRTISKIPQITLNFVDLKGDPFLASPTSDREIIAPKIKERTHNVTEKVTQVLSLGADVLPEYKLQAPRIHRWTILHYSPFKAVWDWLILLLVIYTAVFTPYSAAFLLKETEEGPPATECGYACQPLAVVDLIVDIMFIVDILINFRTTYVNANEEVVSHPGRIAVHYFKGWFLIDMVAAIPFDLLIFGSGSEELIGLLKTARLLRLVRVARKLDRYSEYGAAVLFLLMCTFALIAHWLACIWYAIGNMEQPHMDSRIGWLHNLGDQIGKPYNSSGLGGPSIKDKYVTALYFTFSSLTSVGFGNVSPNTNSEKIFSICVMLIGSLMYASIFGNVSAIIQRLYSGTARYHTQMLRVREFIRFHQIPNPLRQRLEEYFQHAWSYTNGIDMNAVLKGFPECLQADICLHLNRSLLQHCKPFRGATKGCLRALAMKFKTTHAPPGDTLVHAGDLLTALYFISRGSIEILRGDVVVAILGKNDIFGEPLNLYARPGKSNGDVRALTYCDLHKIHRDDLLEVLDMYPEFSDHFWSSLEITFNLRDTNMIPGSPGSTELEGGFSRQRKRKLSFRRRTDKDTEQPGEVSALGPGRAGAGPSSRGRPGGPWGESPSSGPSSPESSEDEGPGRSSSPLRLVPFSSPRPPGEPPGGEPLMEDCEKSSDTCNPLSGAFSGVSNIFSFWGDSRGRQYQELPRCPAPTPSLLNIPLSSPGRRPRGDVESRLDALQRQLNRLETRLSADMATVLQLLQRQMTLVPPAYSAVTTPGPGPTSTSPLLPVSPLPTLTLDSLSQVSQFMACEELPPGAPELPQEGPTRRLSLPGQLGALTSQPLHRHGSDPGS
Chain of Cytochrome P450 2D6 (Homo sapiens) (P10635 whole entry, looked up): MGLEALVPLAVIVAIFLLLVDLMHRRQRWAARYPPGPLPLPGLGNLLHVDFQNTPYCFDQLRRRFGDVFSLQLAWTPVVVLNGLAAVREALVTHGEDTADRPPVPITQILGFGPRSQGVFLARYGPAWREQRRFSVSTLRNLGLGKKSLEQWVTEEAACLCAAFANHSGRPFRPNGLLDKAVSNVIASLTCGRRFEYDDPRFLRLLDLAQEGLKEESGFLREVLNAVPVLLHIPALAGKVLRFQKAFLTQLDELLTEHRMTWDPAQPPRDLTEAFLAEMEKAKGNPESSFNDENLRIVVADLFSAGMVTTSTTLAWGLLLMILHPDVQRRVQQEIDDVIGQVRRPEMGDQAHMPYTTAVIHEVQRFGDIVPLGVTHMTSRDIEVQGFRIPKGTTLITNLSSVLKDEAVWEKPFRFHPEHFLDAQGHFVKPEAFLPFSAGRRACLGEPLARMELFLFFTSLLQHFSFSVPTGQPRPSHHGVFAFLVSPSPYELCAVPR

CCCCC(=O)Cl
inactive: Potency [1] | Potency [2] | Potency [3] | Potency [4] | Potency [5] | Potency [6] | Potency [7]

O=[N+]([O-])c1cccc2c([N+](=O)[O-])cccc12
inactive: Potency [1] | Potency [2] | Potency [3]
active: Potency [4] 22.6 µM | Potency [5] 40.1 µM | Potency [8] 1.01 µM | Potency [6] 24.7 µM | Potency [7] 31.9 µM

CC1(C)COP(Oc2ccccc2)OC1
inactive: Potency [1] | Potency [2] | Potency [3] | Potency [4] | Potency [5] | Potency [6] | Potency [7]

COC(C)(C)C
inactive: Potency [1] | Potency [2] | Potency [3] | Potency [4] | Potency [5] | Potency [6] | Potency [7]

CC(=O)CC(c1ccc(Cl)cc1)c1c(O)c2ccccc2oc1=O (configuration not stated)
active: Potency [5] 11.8 µM
inactive: Potency [1] | Potency [2] | Potency [3] | Potency [4] | Potency [8] | Potency [6] | Potency [7]

CNC(=O)Oc1ccccc1C1OCCO1
inactive: Potency [1] | Potency [2] | Potency [3] | Potency [4] | Potency [6]
active: Potency [8] 25.1 µM

CC(C)(C)NCC(O)c1cc(Cl)c(N)c(Cl)c1 (configuration not stated)
inactive: Potency [1] | Potency [2] | Potency [3] | Potency [4] | Potency [5] | Potency [8] | Potency [6] | Potency [7]

CC(=O)CCc1ccc2c(c1)OCO2
inactive: Potency [1] | Potency [2] | Potency [3] | Potency [6]
active: Potency [4] 35.6 µM | Potency [5] 31.7 µM | Potency [8] 0.633 µM | Potency [7] 22.4 µM

c1ccc(N2CCNCC2)cc1
inactive: Potency [1] | Potency [2] | Potency [3] | Potency [4] | Potency [5] | Potency [6] | Potency [7]

N#CC(CCc1ccc(Cl)cc1)(Cn1cncn1)c1ccccc1 (configuration not stated)
inactive: Potency [1] | Potency [2] | Potency [3]
active: Potency [4] 0.2 µM | Potency [5] 2.24 µM | Potency [8] 31.7 µM | Potency [6] 21.9 µM | Potency [7] 0.0633 µM

Clc1cccc(N2CCNCC2)c1
inactive: Potency [1] | Potency [2] | Potency [3] | Potency [4] | Potency [5] | Potency [6] | Potency [7]

O=C1c2ccccc2C(=O)c2ccccc21
inactive: activity change, negative = inhibition [1] -0.378% [at 23.6 µM] | activity change, negative = inhibition [2] 3.86% [at 23.8 µM] | activity change, negative = inhibition [3] -1.34% [at 23.6 µM] | activity change, negative = inhibition [4] 10.7% [at 23.6 µM] | activity change, negative = inhibition [5] 2.12% [at 23.6 µM] | activity change, negative = inhibition [6] 3.3% [at 15.8 µM] | activity change, negative = inhibition [7] 15.9% [at 23.6 µM]
active: Potency [8] 0.177 µM

CNC(=O)Oc1ccc(N(C)C)c(C)c1
active: Potency [1] 6.33 µM | Potency [2] 2.24 µM | Potency [3] 39.9 µM | Potency [8] 11.2 µM
inactive: Potency [4] | Potency [5] | Potency [6] | Potency [7]

Cc1ccccc1CO[C@@H]1C[C@@]2(C(C)C)CC[C@]1(C)O2
active: Potency [4] 5.64 µM | Potency [5] 22.4 µM | Potency [8] 20 µM | Potency [7] 3.99 µM
inactive: Potency [1] | Potency [2] | Potency [3] | Potency [6]

CCCSP(=S)(OCC)Oc1ccc(Cl)cc1Cl (configuration not stated)
active: Potency [4] 2.24 µM | Potency [5] 2 µM | Potency [8] 11.2 µM | Potency [7] 2.83 µM
inactive: Potency [1] | Potency [2] | Potency [3] | Potency [6]

CCC/C(=N\OCC)C1=C(O)CC(CC(C)SCC)CC1=O (configuration not stated)
active: Potency [4] 8.99 µM | Potency [5] 31.9 µM | Potency [8] 35.8 µM
inactive: Potency [1] | Potency [2] | Potency [3] | Potency [6] | Potency [7]

C[N+](=O)[O-]
inactive: Potency [1] | Potency [2] | Potency [3] | Potency [4] | Potency [5] | Potency [6] | Potency [7]

CC1(C)CON(Cc2ccccc2Cl)C1=O
active: Potency [4] 10 µM | Potency [8] 31.7 µM
inactive: Potency [1] | Potency [2] | Potency [3] | Potency [6]

C[C@]12CC[C@H]3[C@@H](CC=C4C[C@@H](O)CC[C@@]43C)[C@@H]1CC[C@@H]2O
inactive: Potency [6]

CC(C)NCC(O)c1ccc(N)c(C#N)c1 (configuration not stated)
inactive: Potency [1] | Potency [2] | Potency [3] | Potency [6]

O=C(Cc1ccccc1)OCc1ccccc1
active: Potency [4] 10.1 µM | Potency [8] 18 µM
inactive: Potency [1] | Potency [2] | Potency [3] | Potency [6] | Potency [7]

CCN(CC)c1nc(C)cc(OP(=S)(OC)OC)n1
inactive: Potency [1] | Potency [3]
active: Potency [4] 0.178 µM | Potency [5] 22.4 µM | Potency [8] 1.78 µM | Potency [7] 2.24 µM

CCOc1nc(C(Cl)(Cl)Cl)ns1
inactive: Potency [1] | Potency [3] | Potency [9] | Potency [4] | Potency [6] | Potency [7]

ClC(Br)Br
inactive: Potency [1] | Potency [2] | Potency [3] | Potency [5] | Potency [8] | Potency [6] | Potency [7]

Cc1coc2c1CCC(C)C2 (configuration not stated)
active: Potency [4] 73.4 µM | Potency [7] 29.2 µM
inactive: Potency [1] | Potency [2] | Potency [3] | Potency [6]

CN/C(=N\[N+](=O)[O-])NCC1CCOC1 (configuration not stated)
inactive: Potency [6]
